This note sets out measurements from PubChem BioAssay AID651965 (National Center for Advancing Translational Sciences (NCATS), 2013).

Molecules are shown by their SMILES. The campaign covered roughly 340,000 compounds. About 6,400 (1.9%) were called active. About 4% were inconclusive and are not listed. For the sample, actives were picked, then their nearest neighbours and some compounds at random. A number with no mark means an inactive call. The call rests on the fitted dose curve; in most records, active means well fitted falling curve with a large enough effect; inconclusive means small, poorly fitted or top-dose-only effect; inactive means no such curve, though single readings can be large or run the other way.

ATP-dependent Clp protease proteolytic subunit (Bacillus subtilis (strain 168)), sequence (P80244 whole entry, looked up): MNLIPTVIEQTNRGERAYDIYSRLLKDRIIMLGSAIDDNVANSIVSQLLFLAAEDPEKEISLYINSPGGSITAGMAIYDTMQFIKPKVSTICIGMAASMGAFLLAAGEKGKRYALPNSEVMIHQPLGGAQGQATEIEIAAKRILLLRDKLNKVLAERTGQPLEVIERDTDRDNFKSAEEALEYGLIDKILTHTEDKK

The assay concerns the target ATP-dependent Clp protease proteolytic subunit (Bacillus subtilis (strain 168)) (UniProt P80244). In words: qHTS Assay for Activators of ClpP. Further: the source files actives as falling curves though it sought activators and does not explain the sign; nearly all actives have a fitted effect of over 65% in size. Particulars: purified B. subtilis ClpP, FRET peptide cleavage, 20 min; series mostly up to 57.5 µM; activity change, negative = active: at the top concentration. From the text:
The Clp protease proteolytic subunit (ClpP) is the core unit of the Clp complex belonging to the peptidase family S14 that hydrolyzes protein into small peptides in the presence of ATP and magnesium. It is ubiquitously expressed and is the major protease in bacteria. […] Unlike common antibiotics that simply interfere with the essential enzyme activity, ADEP binding activates the ClpP core in the absence of the regulatory Clp-ATPases leading to uncontrolled proteolysis and eventually cell death. Activators binding to the docking site on ClpP can also block formation of the ClpXP and ClpA/C-P holoenzyme complexes interfering with the normal biological functions of ClpP and thus have the potential to become new anti-microbials.
To identify activators of ClpP, a FRET based quenching reversal assay was developed using a purified B. subtilis ClpP and a decapeptide substrate (FRET-FV). The FRET-FV is tagged with a fluorescent molecule amino benzoic acid (donor) at the N-terminus and a nitrotyrosine quencher (acceptor) at the C-terminus. FRET-FV cleaves upon activation of ClpP with ADEP treatement and reverses the quenching effect of the nitrotyrosine causing an increase in fluorescence emission signal at 430nm. This assay was used to screen the Molecular Libraries Small Molecule Repository (MLSMR).
NIH Molecular Libraries Probe Production Centers Network [MLPCN]
NIH Chemical Genomics Center [NCGC]
Assay Submitter (PI): Michael Maurizi, National Cancer Institute
Two and a half microL/well of purified enzyme solution (final concentrations 10 microg/mL B. subtilis ClpP in 100 mM Tris/HCl pH8, 100 mM KCl, 0.05% low protease BSA, 2.5% glycerol, 0.01% Tween-20 buffer) was dispensed into 1536-well assay plates (Greiner, black solid, medium-binding plates) with Aurora Discovery BioRAPTR Flying Reagent Dispenser (FRD, Beckton-Dickenson). Compound solution (23 nL) was transferred to the assay plate using Kalypsys pin tool equipped with a 1536-pin tool. […] FRET signals at time 0 and after 20 min room temperature incubation were obtained using the PerkinElmer Envision plate reader with 320nm excitation and 430nm emission filters. Delta FRET value (Time 20 - Time 0) was calculated and normalized to the delta FRET value of positive control ADEP (5.8 microM final concentration) and negative control DMSO and no enzyme wells.
(In general: Quantitative high-throughput screening tests each substance at several concentrations.)
As for `CCC(C(=O)NCc1ccccc1)n1c(Cc2cc(F)cc(F)c2)nc2ccccc21` (configuration not stated), the “activity change, negative = active” value was -1.02%. Consider `CC(C)(C)CC(=O)Nc1nc(C(N)Cc2ccc(C(F)(F)F)cc2)cs1` (configuration not stated), for which the “activity change, negative = active” value was -1.68%.

As to `O=C(COc1ccc2c3c(c(=O)oc2c1)CCC3)NC1CCCCC1`, the Potency was 14.1 µM (active). Regarding `COC(=O)Cc1ccc(NC(=S)NCc2ccccc2)cc1`, the “activity change, negative = active” value was -1.76%. With `COc1cccc(NC(=O)Nc2ccc(F)cc2)c1`, the “activity change, negative = active” value is -0.16%. The same measure, in the same setting: the result for `c1ccc(CCc2ccccn2)cc1` reads -10.1%. Still for that read-out and setting: as for `NC(=O)Cc1ccc2c(c1)[nH]c1ccccc12`, the figure is -19.7%. For `CCc1nnc(SCC(=O)Nc2cc(OC)ccc2OC)nc1CC`, the “activity change, negative = active” value is 0.955%.

On to `CCOP(=O)(OCC)C(Cc1ccccc1)N=C(c1ccccc1)c1ccccc1` (configuration not stated), for which the “activity change, negative = active” value is 0.52%. In the case of `CN(C)C1CN(Cc2cn(Cc3ccccc3)nn2)S(=O)(=O)C1` (configuration not stated), the “activity change, negative = active” value is 1.81%. In the case of `O=C(NCCCO)c1nn(-c2ccc(Cl)cc2)nc1CO`, the Potency was 14.1 µM (active). Regarding `O=C(NCCc1ccccc1)c1cnc2sc(N3CCCC3)nn2c1=O`, the “activity change, negative = active” value is 23.7%. As to `C=C1C=C(C)n2ncc(C(=O)Nc3ccccc3O)c2N1`, the “activity change, negative = active” value is -5.9%. The same measure, in the same setting: as for `COc1cccc(C(O)c2ncc(-c3ccc4ccccc4c3)[nH]2)c1` (configuration not stated), the figure is 5.1%; as for `Cc1ccc(-c2nc3ccc(Br)cn3c2Cc2ccccc2C(F)(F)F)cc1`, -24.2%. With `CN(C)Cc1cn(-c2ccccc2)nc1-c1ccccc1`, the “activity change, negative = active” value was -5.99%. Regarding `O=C(Cc1ccccc1)NCc1ccc(F)cc1`, the “activity change, negative = active” value was 3.53%. For `COc1ccc(/C=C/c2ccnc3ccccc23)cc1OC`, the “activity change, negative = active” value was -11.4%. `CCOC(=O)NC(C(F)(F)F)(C(F)(F)F)P(=O)(c1ccccc1)c1ccccc1`: the “activity change, negative = active” value was 0.601%.

As to `CC(C)C(C)NC(=O)COc1ncnc2ccccc12` (configuration not stated), the Potency was 11.2 µM (active). For the compound `CCc1nc2c(OCCOc3ccccc3)cccn2c1N(C)C(=O)c1ccccc1F`, the “activity change, negative = active” value was -3.73%. On to `Cc1ccc([C@H]2N[C@]3(CCCN(CC4CCCCC4)C3=O)[C@H]3C(=O)N(Cc4ccccc4)C(=O)[C@@H]23)cc1`, for which the “activity change, negative = active” value was 0.684%.

Regarding `OC(c1nnc(-c2ccccc2)o1)c1cccs1` (configuration not stated), the “activity change, negative = active” value was -0.78%. Turning to `COc1ccc(Cn2ccn(CC(=O)Nc3cc(C)ccc3C)c(=O)c2=O)cc1`, the “activity change, negative = active” value was -1.9%. `COc1ccc2oc(=O)c(C(=O)N3CCN(c4ccccc4F)CC3)cc2c1`: the “activity change, negative = active” value is 0.738%. Same read-out and setting: the result for `O=C(c1ccc(C(F)(F)F)cc1)N1CCC(=O)N([C@H](COCc2ccccc2)Cc2ccccc2)CC1` reads 1.19%.

Take `COc1ccc2c(C)c(CCC(=O)NCc3ccc(OC)c(OC)c3)c(=O)oc2c1`: the “activity change, negative = active” value is 4.37%.

For the compound `CCOC(=O)c1[nH]c2ccc(OC)cc2c1NC(=O)N1CCOCC1`, the Potency was 25.1 µM (active).

For `O=c1cc(CN2CCN(S(=O)(=O)/C=C/c3ccccc3)CC2)c2ccc(O)cc2o1`, the Potency is 10 µM (active). For `OCCC#Cc1ccc(N2C(c3ccsc3)=Cc3ccc(F)cc3C2c2c[nH]c3ccccc23)cc1` (configuration not stated), the “activity change, negative = active” value is 2.41%.

Regarding `CC(=O)Oc1ccc(NC(=O)CCC2CCCCC2)c(C(=O)O)c1`, the Potency was 22.4 µM (active).

For the compound `O=C(COC(=O)c1cc(S(=O)(=O)N2CCOCC2)ccc1Cl)NCCc1ccccc1`, the “activity change, negative = active” value is 0.437%. For the compound `CC(C)C(=O)N1CCN(c2nc(-c3ccccc3)c3c(c2C#N)CC(C)(C)OC3)CC1`, the Potency was 28.2 µM (active). As for `O=C1/C(=C/c2ccc3c(c2)OCO3)CCC/C1=C\c1ccc2c(c1)OCO2`, the Potency was 28.2 µM (active).

On to `Cc1ccc(S(=O)(=O)N2CC3C(=O)C[C@@H](c4ccccc4Cl)N(S(=O)(=O)c4ccc(C)cc4)C3CC2c2ccccc2)cc1` (some centres not stated), for which the “activity change, negative = active” value was 0.552%.

As for `COC(=O)c1c(NC(=O)c2ccc(Cl)c(Cl)c2)sc2c1CCCC2`, the “activity change, negative = active” value is -1.63%. Turning to `CCCCC[C@@H]1C=C(C(=O)OCC)[C@H](c2ccccc2)N1S(=O)(=O)c1ccc(C)cc1`, the “activity change, negative = active” value is -13.2%. On to `COC(=O)c1c(C)c(C)nc(N)c1C#N`, for which the Potency was 8.91 µM (active). In the case of `CC(C)C(=O)Nc1ccc2c(c1)oc1ccccc12`, the “activity change, negative = active” value is -15.9%. Turning to `CCC(=O)Nc1c(S(=O)(=O)c2ccccc2)c2nc3ccccc3nc2n1Cc1ccccc1`, the Potency was 14.1 µM (active). On to `O=C(c1cc(C2CCCCN2S(=O)(=O)c2ccccc2)on1)N1CCOCC1` (configuration not stated), for which the “activity change, negative = active” value was -0.363%.

In the case of `CCN(CC)C(=O)C1=C(C)N(Cc2ccc(C(C)(C)C)cc2)C(=O)C(CC(=O)NCc2cccc3ccccc23)C1` (configuration not stated), the “activity change, negative = active” value is -0.246%.

On to `CCOC(=O)CC(=O)CSc1nc(-c2ccccc2)cc(-c2ccc(Cl)cc2)c1C#N`, for which the “activity change, negative = active” value was 57.6%. Turning to `CCc1ccc(OC2(C)CCN(CCOc3ccc(C)cc3)C2)cc1` (configuration not stated), the “activity change, negative = active” value was -0.766%. For the compound `CN1OC[C@@H]2CN[C@H](c3ccc(-c4ccccc4)cc3)C[C@@H]21`, the “activity change, negative = active” value is -2.05%.

`Cc1nc(C(=O)NCc2ccccc2)sc1C1(C)CC(c2cccnc2)=NO1` (configuration not stated): the “activity change, negative = active” value is -0.0404%. Consider `CC(=O)NC(c1ccccc1)c1nc(-c2cccc(C(C)C)c2)cs1` (configuration not stated), for which the “activity change, negative = active” value was 1.12%. In the case of `COc1cc(OC)c(OC)cc1/C=C1\C=Cc2ccccc21`, the “activity change, negative = active” value is -0.657%. As for `COc1ccc(CNC(=O)c2ccc3c(O)c(S(=O)(=O)c4ccccc4)c(=O)[nH]c3c2)cc1`, the “activity change, negative = active” value is -27%. With `O=C(COc1ccccc1[N+](=O)[O-])N/N=C/c1ccc[nH]1`, the Potency is 31.6 µM (active).

On to `CN1OC[C@@H]2CN(C(=O)C(C)(C)C)[C@H](c3ccc(-n4ccnc4)cc3)C[C@@H]21`, for which the “activity change, negative = active” value is -0.0839%. For `Nc1nc2cc(Cl)ccc2n1N`, the “activity change, negative = active” value was 0.944%.
